Bioassay records (PubChem)
KCNH2 3.1 block: blocks the human KCNH2 3.1 channel isoform; activity change, % (tested at about 1.8 µM); 340,000 compounds, 0.95% hits; AID 720553; U2OS KCNH2 3.1, thallium flux FluxOr; active compounds read low;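 active = maximum activity change below -70%; inconclusive = maximum activity change from -70% to -50%; inactive = maximum activity change above -50%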;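 also: thallium influx rate constant from kinetic fluorescence after stimulation buffer; % is scaled to controls: 0 for no effect and ±100 for the full control effect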
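Steps: virus added to U2OS suspension (4 h, RT, dark); medium with 10% FBS added, cells plated, 37 C overnight; FluxOr/Red40 loading buffer 45 min RT; stimulation buffer, 2 min kinetic read; rate constant normalized.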
KB-V1 MDR tox: KB-V1 MDR subline cytotoxicity; KB-V1 MDR cells viability, CellTiter-Glo, 72 h; Potency, µM (doses to about 46.1 µM), actives largely listed as cytotoxic; 400,000 compounds, 3.4% hits; also: potency is read from the fitted curve at half-maximal effect; % is scaled to controls: 0 for no effect and ±100 for the full control effect; nearly all actives have a fitted effect of over 60% in size
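Cytotoxicity toward P-gp-expressing KB-V1 cells was determined as loss of CellTiter-Glo luminescence after 72 h at 37 degrees C. Compounds were tested in quantitative HTS format across a concentration range, with curves fitted to normalized data.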
MCF10A rerep: DNA re-replication induction in MCF 10a cells; MCF 10A DNA re-replication, Hoechst nuclear intensity, 48 h; Potency, µM (series often up to 46.1 µM), inactives show at the top dose activity, positive = re-replication, hits mostly activators; 350,000 compounds, 2.9% hits; AID 624296; also: potency is read from the fitted curve at half-maximal effect; % of control where 0% means no effect; nearly all actives have a fitted effect of over 50% in size
KCNH2 WT inh: KCNH2 (human, wildtype) channel inhibition | Q12809 | U2OS, BacMam KCNH2, thallium flux FluxOr; active compounds read low | activity change, % at 1.84 µM | 340,000 compounds, 0.37% hits | AID 720551;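 active = maximum activity change below -70%; inconclusive = maximum activity change between -70% and -50%; inactive = maximum activity change above -50%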; also: % is scaled to controls: 0 for no effect and ±100 for the full control effect
Target sequence (Q12809 whole entry, looked up): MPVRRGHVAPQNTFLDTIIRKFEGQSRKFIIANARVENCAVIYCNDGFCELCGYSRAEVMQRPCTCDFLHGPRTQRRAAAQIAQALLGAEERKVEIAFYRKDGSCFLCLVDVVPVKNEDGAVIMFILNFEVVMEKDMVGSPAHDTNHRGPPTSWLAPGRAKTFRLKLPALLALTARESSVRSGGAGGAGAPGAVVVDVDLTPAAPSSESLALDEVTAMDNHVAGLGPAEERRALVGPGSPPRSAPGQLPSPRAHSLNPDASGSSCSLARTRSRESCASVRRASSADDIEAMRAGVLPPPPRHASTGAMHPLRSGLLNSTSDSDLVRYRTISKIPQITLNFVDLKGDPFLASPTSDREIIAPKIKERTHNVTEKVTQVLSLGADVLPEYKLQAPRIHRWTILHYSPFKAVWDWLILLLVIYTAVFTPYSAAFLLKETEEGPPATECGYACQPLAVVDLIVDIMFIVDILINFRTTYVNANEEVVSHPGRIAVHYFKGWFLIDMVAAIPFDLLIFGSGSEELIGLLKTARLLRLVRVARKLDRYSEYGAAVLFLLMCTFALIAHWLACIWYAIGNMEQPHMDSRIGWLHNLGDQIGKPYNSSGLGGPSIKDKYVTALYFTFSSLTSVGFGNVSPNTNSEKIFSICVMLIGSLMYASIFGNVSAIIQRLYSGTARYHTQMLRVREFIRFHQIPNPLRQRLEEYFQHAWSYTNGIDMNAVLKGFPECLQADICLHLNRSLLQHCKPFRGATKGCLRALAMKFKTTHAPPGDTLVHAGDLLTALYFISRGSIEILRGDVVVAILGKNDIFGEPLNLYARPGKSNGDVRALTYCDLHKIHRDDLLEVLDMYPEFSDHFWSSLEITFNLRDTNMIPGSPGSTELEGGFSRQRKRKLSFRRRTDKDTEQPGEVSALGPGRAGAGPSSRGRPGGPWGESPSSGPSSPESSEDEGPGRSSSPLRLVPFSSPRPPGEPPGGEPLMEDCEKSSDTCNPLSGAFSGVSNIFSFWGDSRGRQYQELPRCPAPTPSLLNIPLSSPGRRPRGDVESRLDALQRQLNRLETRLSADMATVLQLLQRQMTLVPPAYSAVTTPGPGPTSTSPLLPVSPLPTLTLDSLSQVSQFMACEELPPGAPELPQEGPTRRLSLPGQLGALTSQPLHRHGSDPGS
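U2OS cells were transduced with wild-type KCNH2 virus (2.03 x 10^8 / mL) for 4 h at room temperature, then cultured overnight at 37 C. Thallium flux was read with FluxOr dye. Rate constants were normalized to DMSO controls.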
SW480 rereplic: induces DNA re-replication in SW480 colon adenocarcinoma cells | 340,000 compounds, 1.8% hits | Potency, µM (titrated, usually from 46.1 µM), without a hit: at the top dose re-replication activation, most hits filed as activators | SW480 DNA re-replication, Hoechst DNA content imaging, 48 h; also: potency is read from the fitted curve at half-maximal effect; % of control where 0% means no effect; nearly all actives have a fitted effect of over 55% in size
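Cells (250 per well) received 23 nL compound or DMSO by pin tool and were kept 48 hr at 37 C, 5% CO2. Nuclei were then stained with Hoechst for 40 min and scanned for DNA content.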
KB-3-1 tox: KB-3-1 parental cell cytotoxicity; KB-3-1 viability, CellTiter-Glo ATP luminescence, 72 h; Potency, µM (doses to about 46.1 µM), most hits filed as cytotoxic; 400,000 compounds, 1.4% hits; also: potency is read from the fitted curve at half-maximal effect; % is scaled to controls: 0 for no effect and ±100 for the full control effect; nearly all actives have a fitted effect of over 60% in size
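Cytotoxicity in the drug-sensitive parental line KB-3-1 was scored as loss of CellTiter-Glo luminescence following 72 h incubation with compound. Values come from curve fitting of normalized concentration-response data.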
* hit, by the source's call; i = inactive; ? = inconclusive; · = no result given; [ ] = dose if it differs, or a comment. A selection: hits, their analogues and other compounds. The true share with any hit is near 7.6%. Unless noted, calls follow the shape of the dose curve; as a rule, active = well fitted curve in the direction sought with a large enough effect; inconclusive = small, poorly fitted or top-dose-only effect, or another doubt; inactive = no such curve, though single readings can be large; an effect the other way counts as inactive or inconclusive.

SMILES | KCNH2 3.1 block | KB-V1 MDR tox | MCF10A rerep | KCNH2 WT inh | SW480 rereplic | KB-3-1 tox
Cc1cccc(C)c1NC(=O)CSc1nc(C)c(CC(=O)c2ccc(Br)cc2)c(C)c1C#N | 3 | ? | 16µM* | 7 | 10% | ?
O=C1Nc2ccccc2/C1=C/C(=O)c1cccs1 | 0 | i | 21µM* | -15 | ? | i
CN1CCN(CCCNC(=O)c2ccc(/C=C3/Sc4ccccc4N(Cc4cccc(Cl)c4)C3=O)cc2)CC1 | 12 | ? | ? | 21 | ? | i
COc1ccc(CNC(=O)C2CC(c3cc(C(F)(F)F)cc(C(F)(F)F)c3)=NO2)cc1 (stereo not drawn) | · | ? | 6.5µM* | · | -9% | ?
Cc1cc(C(Br)(Br)Br)nc2ccccc12 | · | i | · | · | · | i
COc1ccccc1C(=O)Nc1cc2c(cc1C(=O)O)OCCCO2 | -80* | i | 9% | -2 | 13% | i
COc1ccc(C(=O)NN(C)c2nc(-c3ccccc3)nnc2C(F)(F)F)cc1 | -10 | i | 9% | 6 | 4% | i
O=S(=O)(Nc1ccc(N2CCOCC2)cc1)c1ccccc1 | 0 | i | -1% | 5 | 1% | i
O=C(Nc1nc2ccc(SC(F)F)cc2s1)c1ccc(NS(=O)(=O)c2ccc(F)c(F)c2)cc1 | -17 | ? | 18µM* | -4 | -3% | i
COc1cc(C(=O)N/N=C/c2ccccn2)cc(OC)c1OC | 2 | ? | 21µM* | 16 | 18µM* | 18µM*
CCn1c(O)c(N=NC(=O)c2cccs2)c2ccccc21 | -9 | 9.2µM* | 13% | -5 | -1% | ?
Cn1cnc([N+](=O)[O-])c1S(=O)(=O)Oc1cccc2ccccc12 | -13 | ? | 5.8µM* | -4 | 6.5µM* | ?
CCc1cc(=O)oc2c(C)c3c(cc12)CN(CCc1ccccc1)CO3 | · | i | · | · | · | i
COc1cc2c(C(=O)N3CCN(c4cccc(Cl)c4)CC3)cn(C)c(=O)c2cc1OC | -6 | ? | ? | 17 | ? | ?
Cc1ccc(/C(N)=N/OC(=O)COc2ccccc2Cl)cc1 | -3 | i | 23% | 2 | 0% | i
O=C(/C=C/c1ccco1)N1CCCC(c2ccccc2)C1 (stereo not drawn) | -9 | i | ? | · | ? | i
Cc1cc(/C=C\c2ccccc2)nc2ccccc12 | -189* | i | 37% | -28 | ? | ?
COc1ccc(CC(=O)NC2CCCCCC2)c(OC)c1 | -14 | i | 6% | -5 | 0% | i
O=C1C=CC(=Nc2cccc3c2C(=O)c2ccccc2-3)O1 | 30 | i | ? | -3 | 23µM* | ?
O=S(=O)(c1cccc(Cl)c1)N1CCSc2ccccc21 | -8 | i | 45% | 6 | 115% | i
Cc1ccc(NC(=O)N2CCCCC2)cc1[N+](=O)[O-] | -7 | i | -4% | 0 | -2% | i
CC(=O)O/N=C(\N)c1ccc(-c2csnn2)cc1 | 8 | i | -2% | -1 | 1% | i
